In PubChem BioAssay AID430 (Sanford-Burnham Center for Chemical Genomics, 2006) one finds cytotoxicity data, which are given here for 26 compounds.

The campaign covered roughly 63,000 compounds. About 1,100 (1.7%) were called active. Only a selection was taken, and actives are over-represented in it overall. Potency and affinity values are given separately. A number with no mark means an inactive call. Cut-off read from the data, not from the text of the source: active = cytotoxicity above about 50%; inactive = the rest.

The nature of this assay: HPDE-C7 pancreatic duct cell viability loss – fluorescence, HTS (AID 430).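 Note: cells exposed to compound for 48 hours before viability readout; 0% = vehicle and 100% = reference cytotoxic drug.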 The settings on record: HPDE-C7 pancreatic duct cells viability, at 10 µM, hits give high values.
`Cc1ccc(CCNC(=O)c2coc3nc4ccccc4nc23)cc1`: the cytotoxicity is 27.6%.
Take `O=C(COc1ccccc1)N1CCN(C(=O)c2cccc(F)c2)CC1`: the cytotoxicity was -40.5%.
Turning to `O=C(c1cc(-c2cccs2)on1)N1CCN(c2ccc(F)cc2)CC1`, the cytotoxicity was 11.3%.
Then `O=C(O)C1CC(=O)N(Cc2ccccc2)C1` (stereo unspecified), with -5.6%; and `Cc1cc2c(N=O)c(NO)ccc2[nH]1`, with 67% (active).
For the compound `CC1C(=O)CCC1(C(=O)O)c1ccccc1` (stereo unspecified), the cytotoxicity was 9.4%.
With `Cn1c(=O)[nH]c(=O)c2c1nc(CN1CCN(c3cccc(Cl)c3)CC1)n2Cc1ccccc1Cl` the figure was -3.5%.
Consider `CCC(c1nnnn1CCc1ccccc1)N(Cc1ccco1)Cc1cc2cc(C)cc(C)c2[nH]c1=O` (stereo unspecified), for which the cytotoxicity is 10.7%.
With `Cc1ccc(N2C(N)=NC(N)=NC23CCCC3)c(C)c1`, the cytotoxicity is -2.3%.
With `Cc1cc(NC(=O)COc2cccc3cccnc23)no1` the figure was 7.3%; with `O=C1c2ccccc2-c2onc3ccc(NCc4ccco4)c1c23`, 62.1% (active); with `O=C(CSc1nnc(SCc2ccc(Cl)cc2)s1)N1CCN(C(=O)c2ccco2)CC1`, -25.8%.
Turning to `Cn1c(Cn2nnc3ccccc32)nnc1SCC(=O)N1c2ccccc2CCc2ccccc21`, the cytotoxicity was -18%.
Turning to `Cc1ccc(SC(C)C(=O)N2CCCC2)cc1` (stereo unspecified), the cytotoxicity was 5.9%.
As to `O=S(=O)(Nc1ccc2c(c1)nc1n2CCN(Cc2ccccc2)C1)c1ccc(Cl)cc1`, the cytotoxicity is 68.2% (active).
With `O=C(c1ccc2ccccc2c1)N1CCN(c2ccccc2)CC1` the figure was -4.8%.
Then `Cc1ccc(S(=O)(=O)N(CCC#N)CCN2CCCC2)cc1`, with -4.9%.
Then `O=C(c1cccc(Cl)c1)N1CCN(c2ccccn2)CC1`, with -14.9%; and `CCN(CCCNC(=O)C1CCN(S(=O)(=O)CC)CC1)c1ccccc1`, with -4%.
As to `Cc1cccn2c(=O)c3cc(C(=O)N4CCc5ccccc54)n(C)c3nc12`, the cytotoxicity is 10.4%.
With `Cc1ccc(NC(=O)c2cnn(-c3ccccc3)c2NC(=O)c2ccco2)cc1C` the figure was 1.7%; with `CCn1c2ccccc2c2cc(CN3CCN(C(=O)c4ccco4)CC3)ccc21`, -25.2%; with `CCN(CC)c1ccc(/C=N/n2nnnc2N)c(O)c1`, -2.7%.
With `COc1ccc(CNC(=O)C2CC(c3ccc(F)cc3)=NO2)cc1` (stereo unspecified) the figure was 1%; with `COC(=O)COc1ccc(S(=O)(=O)Nc2cc(OC)ccc2OC)cc1`, -2.9%; with `COc1ccc(CCN2C(=NC(=O)CCC(=O)O)SC3CS(=O)(=O)CC32)cc1OC` (stereo unspecified), -11%.
